Measurements published in the supplement of paper PMC6555819.

The sequences below were run on RARa:RXR (NR concentration 270 nM, RXRa partner concentration 90 nM) (assay: PBM binding z-score (relative to random genomic background probes); higher = stronger binding; sequences stand for … in GC…GCGATTGACAGCGTAGAATGAAGG).
How it was run: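 Antibodies against each partner of ligand-free nuclear receptor dimers (one per run) detected binding on custom Agilent 4×180K protein-binding microarrays after 1 h incubation. The double-stranded probes had 34-nt variable regions carrying direct-repeat seeds, single-nucleotide variants, half-site ablations and random human genomic background sequences. Binding z-scores, from regression-normalized fluorescence, use the random background probes as reference.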

| Sequence | PBM binding z-score |
| --- | --- |
| CGATCTAGGTCACCAGGACAGTGAAGAGGTTGGA | 2.44 |
| CGAACTAGATCACCAGGACAGTGAAGAGGTTGGA | -0.108 |
| CGAACTAGGTCACCTGGACAGTGAAGAGGTTGGA | 2.53 |
| ATATGTAGGTTAGGGTCTTTCAGAAAGTAGGGAA | 1.2 |
| CGAACTAGGTCAAAGGACAGTGGAAGGCGACGTA | 1.74 |
| CGAACTAGGTCACCAGGACAGTGCAGAGGTTGGA | 2.58 |
| CGAACTAGGTCAAAGGACAGTGATAGGCGACGTA | 2.05 |
| ATATGTAGGTTAGTGTCATTCAGAAAGTAGGGAA | 1.32 |
| CGTACTAGGTCACCAGGACAGTGAAGAGGTTGGA | 2.86 |
| ATATGTAGGTTAGGCTCATTCAGAAAGTAGGGAA | -0.184 |
| ATATGCAGGTTAGGGTCATTCAGAAAGTAGGGAA | 4.9 |
| CGAACTAGGTCACCAGGAGAGTGAAGAGGTTGGA | 2.45 |
| CGAACTAGGTCAAATGACAGTGAAAGGCGACGTA | 2.23 |
| CGAACTAGGTCAAAGGACAGTGACAGGCGACGTA | 2.47 |
| ATAAGTAGGTTAGGGTCATTCAGAAAGTAGGGAA | 5.36 |
| CGAACTAGGTCACCAGGACAGTAAAGAGGTTGGA | 2.62 |
| ATATGTAGGTGAGGGTCATTCAGAAAGTAGGGAA | 3.81 |
| CGAACTAGGTCAGCAGGACAGTGAAGAGGTTGGA | 0.95 |
| CGAACTAGGTCAAAGGACAATGAAAGGCGACGTA | 2.52 |
| CGATCTAGGTCAAAGGACAGTGAAAGGCGACGTA | 2.13 |

| Sequence | PBM binding z-score |
| --- | --- |
| ATATGTAGGTTAGAGTCATTCAGAAAGTAGGGAA | 0.989 |
| CGAACTAGGTCACCAGGACAGTGAAGAGGTTGGA | 2.76 |
| ATATGTAGGCTAGGGTCATTCAGAAAGTAGGGAA | 4.04 |
| CGAACTTGGTCACCAGGACAGTGAAGAGGTTGGA | 0.344 |
| ATATGTAGGTTAGGGGCATTCAGAAAGTAGGGAA | 1.52 |
| ATATGTAGGTTAGGGTCATTAAGAAAGTAGGGAA | 4.79 |
| ATATGTAGGTTTGGGTCATTCAGAAAGTAGGGAA | 2.47 |
| ATATGTAAGTTAGGGTCATTCAGAAAGTAGGGAA | 5.07 |
| ATATGAAGGTTAGGGTCATTCAGAAAGTAGGGAA | 5.28 |
| CGAACTAGGTCAATGGACAGTGAAAGGCGACGTA | 1.18 |
| CGAACTAGGTAACCAGGACAGTGAAGAGGTTGGA | -0.0151 |
| ATATGGAGGTTAGGGTCATTCAGAAAGTAGGGAA | 4.55 |
| CGAACTAGGTCACCAGGGCAGTGAAGAGGTTGGA | 2.53 |
| CGAACTAGGTCACCAGGACATTGAAGAGGTTGGA | 2.53 |
| CGAACTAGGTCAAAGGACAGCGAAAGGCGACGTA | 2.66 |
| CGAACTAGGCCACCAGGACAGTGAAGAGGTTGGA | -0.512 |
| CGAACTAGGGCACCAGGACAGTGAAGAGGTTGGA | -0.404 |
| CCAACTAGGTCACCAGGACAGTGAAGAGGTTGGA | 2.69 |
| CGAACTAGGTCAAAGTACAGTGAAAGGCGACGTA | 2.5 |
